Outcome and AC50 data for 37 molecules are collected here from PubChem BioAssay (EPA / NIEHS).

Values joined by “and” are separate entries in the source; they are usually repeats but may differ in a detail not shown here. Identical values can stand only once. More than one record can exist for a structure, and the calls need not agree. Active and inactive are the calls of the source. Rule for the calls: active = hit-call score of the fitted dose curve at least 0.9, where 1 is the maximum; inactive = score below 0.9.

In general, AC50 refers to the concentration at which the activity in the assay is half-maximal.

Read-out in the assay: Human Leukocyte Antigen - DR isotype (HLADR), HLA-DRA (gene 3122)
The assay can be described thus: BSK_3C_HLADR: BioMAP Diversity Plus: 3C Assay for Human Leukocyte Antigen - DR isotype (HLADR) Biomarker Activity (AID 2283019). The note with it: primary human endothelial cells (HUVEC); actives raise or lower the signal. Here is the method:
BSK_3C is a cell-based, multiplexed-readout assay that uses umbilical vein endothelium, a human vascular primary cell, with measurements taken at 24 hours after chemical dosing in a 96-well plate.BSK_3C_HLADR is an assay component measured in the BSK_3C assay. It measures HLA-DR antibody related to regulation of gene expression using ELISA technology.Data from the assay component BSK_3C_HLADR was analyzed into 1 assay endpoint. This assay endpoint, BSK_3C_HLADR, was analyzed with bidirectional fitting relative to DMSO as the negative control and baseline of activity. Using a type of binding reporter, gain or loss-of-signal activity can be used to understand changes in the signaling as they relate to the gene HLA-DRA. Furthermore, this assay endpoint can be referred to as a primary readout, because this assay has produced multiple assay endpoints where this one serves a signaling function. To generalize the intended target to other relatable targets, this assay endpoint is annotated to the cell adhesion molecules intended target family, where the subfamily is MHC Class II.
The levels of cell surface (or secreted, indicated by the prefix "s") biomarker endpoints were measured by ELISA. Overt cytotoxicity to cells in confluent adherent cultures (all systems other than the BT system) was assessed by measuring total protein levels using sulforhodamine B (SRB) staining in parallel cultures at the time of biomarker measurements, indicated as SRB endpoints. For proliferation assays for adherent cell types, individual cell types are cultured at sub-confluence and relative cell numbers quantified by SRB staining at time points optimized for each system (48 h: 3C and CASM3C systems; 72 h: BT and HDF3CGF systems; 96 h: SAg system). SRB was performed by staining cells with 0.1% SRB after fixation with 10% TCA and reading wells at 560 nm.Viability and proliferation of PBMC (T cells) was quantified by Alamar Blue reduction for the SAg and BT systems. For PBMC viability (referred to as PBMC Cytotoxicity within the assay endpoint names), cells were plated (75,000/well in a 96-well plate) and then chemical samples added for 1 h before addition of activators, SEB and TSST-1 (20 ng/mL final concentration each). Cells were incubated for 90 h. Then, Alamar Blue (20 uL/well) (Invitrogen, Cat DAL1100) was added for 6 h, and the plates were read with a fluorescence microplate reader at 546/580 nm (excitation/emission). For PBMC proliferation, cells were plated and activated as above but incubated for only 16 h prior to addition of Alamar Blue. Plates were read after 6 h.
`O=S(=O)(OCC(F)F)C(F)(F)F`: the result was inactive. Same read-out and setting: with `FC(F)(F)C(F)(F)C(F)(F)C(F)(F)C(F)(F)C(F)(F)C(F)(F)Br` the entry was “inactive”; with `O=C(CC(=O)C(F)(F)C(F)(F)F)C(F)(F)F`, “inactive”. `C#C[C@]1(O)CC[C@H]2[C@@H]3CCc4cc(OC)ccc4[C@H]3CC[C@@]21C`: the AC50 was 31.2 µM (active).

In the case of `C=CC(=O)OCC(F)(F)C(F)(F)C(F)(F)C(F)(F)C(F)(F)C(F)(F)C(F)(F)F`, the result was inactive. For the molecule `CCCCNc1ccccc1`, the outcome was inactive. On to `Nc1ccc([N+](=O)[O-])cc1O`, for which the result was inactive. Same read-out and setting: with `NC(=O)C(F)(F)C(F)(F)C(F)(F)C(F)(F)F` the entry was “inactive”. Still for that read-out and setting: in the case of `FC(F)(F)C(F)(F)C(F)(F)C(F)(F)C(F)(F)CCI` it was “inactive”; in that of `O=C(O)C(F)(F)C(F)(F)C(F)(F)C(F)(F)C(F)(F)C(F)(F)C(F)(F)C(F)(F)C(F)(F)C(F)(F)C(F)(F)C(F)(F)F`, “inactive”. Still for that read-out and setting: with `FC(F)(F)C(F)(F)C(F)(F)C(F)(F)C(F)(F)C(F)(F)CC1CO1` (stereo not given) the entry was “inactive”. As to `CCCCC(CC)COP(=O)(O)OCC(CC)CCCC` (stereo not given), the result was inactive.

In the case of `O=C(O)C(F)(F)C(F)(F)OC(F)(F)F`, the outcome was inactive. Regarding `N=C(N)C(F)(F)C(F)(F)C(F)(F)C(F)(F)C(F)(F)C(F)(F)C(F)(F)F`, the AC50 was 30 µM (active) and the result was inactive. In the same order, the values of `O=C(O)C(F)(F)C(F)(F)C(F)(F)C(F)(F)C(F)(F)C(F)(F)C(F)(F)C(F)(F)C(F)(F)C(F)F` are 37.5 µM (active) and “inactive”. For `FC(F)(F)C(F)(F)C(F)(F)C(F)(F)C(F)(F)C(F)(F)C(F)(F)I`, the outcome was inactive.

Regarding `CCO[Si](CCC(F)(F)C(F)(F)C(F)(F)C(F)(F)C(F)(F)C(F)(F)F)(OCC)OCC`, the result was inactive.

`O[Si](c1ccccc1)(c1ccccc1)c1ccccc1`: the concentration at half-maximal activity (AC50) was 30.6 µM (active).

For the molecule `C=CC(F)(F)C(F)(F)C(F)(F)C(F)(F)C(F)(F)C(F)(F)C(F)(F)C(F)(F)F`, the result was inactive. Same read-out and setting: in the case of `CCCCOCCOCCOC(=O)CCCCC(=O)OCCOCCOCCCC` it was “inactive”; in that of `C=C(C)C(=O)OCC(F)(F)C(F)(F)C(F)(F)F`, “inactive”. For `CCCCCCCCCCCCCCCC[N+](C)(C)Cc1ccccc1`, the AC50 is 0.977 µM (active). For `O=C(O)C(F)(F)C(F)(F)C(F)(F)F`, the outcome was inactive. On to `COC(=O)CCC(F)(F)C(F)(F)C(F)(F)C(F)(F)F`, for which the result was inactive. In the case of `FC1CC(F)(F)C(F)(F)C1(F)F` (stereo not given), the result was inactive.

Regarding `CC(C)(C)C(=O)CC(=O)C(F)(F)C(F)(F)C(F)(F)F`, the result was inactive and the AC50 was 30 µM (active). On to `OCCCC(F)(F)C(F)(F)C(F)(F)C(F)(F)C(F)(F)C(F)(F)C(F)(F)F`, for which the AC50 was 44.1 µM (active) and 36.1 µM (active). On to `O=S(=O)(OCCOC(F)(F)F)C(F)(F)F`, for which the result was inactive. On the same count and under the same terms, with `C=C(C)C(=O)OCC(F)(F)C(F)(F)C(F)(F)C(F)(F)C(F)(F)C(F)(F)C(F)(F)F` the entry was “inactive”. Regarding `FC(F)(F)C(F)(F)C(F)(F)C(F)(F)C(F)(F)C(F)(F)C(F)(F)C(F)(F)F`, the result was inactive. Regarding `CCCCCCOC(=O)c1ccccc1O`, the AC50 is 37.4 µM (active) and 43.7 µM (active). For `O=C(O)C(F)(F)C(F)(F)F`, the outcome was inactive. Take `O=C(O)C=C(C(F)(F)F)C(F)(F)F`: the AC50 is 30 µM (active) and 47.7 µM (active). With `CCCCCCCCC(F)(F)C(F)(F)C(F)(F)C(F)(F)C(F)(F)C(F)(F)F`, the result was inactive. On the same count and under the same terms, in the case of `O=C(O)C(F)(OC(F)(F)C(F)(OC(F)(F)C(F)(OC(F)(F)C(F)(F)C(F)(F)F)C(F)(F)F)C(F)(F)F)C(F)(F)F` (stereo not given) it was “inactive”; in that of `FC(F)(Br)C(F)(F)C(F)(F)C(F)(F)C(F)(F)C(F)(F)Br`, “inactive”. With `O=C(O)C(F)(F)C(F)(F)C(F)(F)C(F)(F)C(F)(F)C(F)(F)C(F)(F)C(F)(F)Cl`, the AC50 is 53.3 µM (active) and 49 µM (active).
